# Test results from PubChem BioAssay (Tox21).
# Values joined by “and” are separate entries in the source; they are usually repeats but may differ in a detail not shown here. Equal entries are not always repeated. Records with an inconclusive call do not appear. Entries that show only a call come without a potency. Some compounds were tested as several samples or in several runs, with calls that do not always agree. Active and inactive are the calls of the source. Calls come from the whole dose curve; as a rule, active = well fitted curve in the direction sought with a large enough effect in the repeat runs; inconclusive = weak or mixed curves; inactive = no such curve, though single readings can be large; an effect the other way counts as inactive or inconclusive.
# Experiments:
# [1] = qHTS RealTime-Glo MT Cell Viability Assay in HepG2 cells - 40 hour (AID 1224870); note: nearly all actives have a fitted effect of over 50% in size; note: potency is the fitted concentration of half-maximal effect
# Summary of the method: (§1)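 Real-time viability: cells seeded at 600 per well together with NanoLuc and cell-permeant prosubstrate, compounds added after 5 h incubation. Luminescence tracked at 0, 8, 16, 24, 32 and 40 h of exposure.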
# [2] = A CellTox Green Cytotoxicity Assay to monitor cytotoxicity in HEK293 cells - 40 hour (AID 1224871); note: nearly all actives have a fitted effect of over 45% in size; note: potency is the fitted concentration of half-maximal effect
# Summary of the method: (§2)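 Nonlytic real-time cytotoxicity: HEK293 + CellTox Green reagent plated, 5 h preincubation, pintool compound addition (23 nL in DMSO), 37 C for 40 h, fluorescence measured at successive time points.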
# [3] = qHTS RealTime-Glo MT Cell Viability Assay in HEK293 cells - 16 hour (AID 1224872); note: nearly all actives have a fitted effect of over 50% in size; note: potency is the fitted concentration of half-maximal effect
# Summary of the method: (§3)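 Viability tracked continuously by luminescence as live cells reduce a prosubstrate for NanoLuc; HEK293 cells preincubated 5 h, compound-treated at 37 C, and read at 0, 8, 16, 24, 32 and 40 h.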
# [4] = qHTS RealTime-Glo MT Cell Viability Assay in HepG2 cells - 8 hour (AID 1224873); note: nearly all actives have a fitted effect of over 55% in size
# Summary of the method: as §1
# [5] = qHTS RealTime-Glo MT Cell Viability Assay in HEK293 cells - 40 hour (AID 1224874); details: RealTime-Glo luminescence; max response: stronger effect = lower value; note: nearly all actives have a fitted effect of over 50% in size; note: potency is the fitted concentration of half-maximal effect
# Summary of the method: (§4)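 Cells were seeded together with NanoLuc luciferase and a prosubstrate that viable cells reduce to a luciferase substrate. After a 5 h incubation at 37 C/5% CO2, compounds were added and luminescence was measured repeatedly during 40 h of treatment.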
# [6] = A CellTox Green Cytotoxicity Assay to monitor cytotoxicity in HepG2 cells - 16 hour (AID 1224876); note: nearly all actives have a fitted effect of over 45% in size; note: potency is the fitted concentration of half-maximal effect
# Summary of the method: (§5)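 Read-out is fluorescence of a cyanine dye excluded from live cells that stains DNA of dead HepG2 cells, with signal proportional to cytotoxicity. Plates were read at 0, 8, 16, 24, 32 and 40 h after compound addition.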
# [7] = qHTS RealTime-Glo MT Cell Viability Assay in HepG2 cells - 32 hour (AID 1224877); note: nearly all actives have a fitted effect of over 55% in size; note: potency is the fitted concentration of half-maximal effect
# Summary of the method: (§6)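 Viability was tracked continuously by NanoLuc luminescence from prosubstrate reduced by living HepG2 cells, at successive time points over 40 h of compound exposure. Cells with reagent were preincubated 5 h at 37 °C before compound addition.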
# [8] = A CellTox Green Cytotoxicity Assay to monitor cytotoxicity in HepG2 cells - 24 hour (AID 1224878); note: nearly all actives have a fitted effect of over 45% in size; note: potency is the fitted concentration of half-maximal effect
# Summary of the method: as §5
# [9] = A CellTox Green Cytotoxicity Assay to monitor cytotoxicity in HepG2 cells - 40 hour (AID 1224879); note: nearly all actives have a fitted effect of over 40% in size; note: potency is the fitted concentration of half-maximal effect
# Summary of the method: as §5
# [10] = qHTS RealTime-Glo MT Cell Viability Assay in HEK293 cells - 0 hour (AID 1224880); note: top concentration of the series differs between compounds; nearly all actives have a fitted effect of over 45% in size
# Summary of the method: as §4
# [11] = A CellTox Green Cytotoxicity Assay to monitor cytotoxicity in HEK293 cells - 32 hour (AID 1224881); note: nearly all actives have a fitted effect of over 40% in size; note: potency is the fitted concentration of half-maximal effect
# Summary of the method: as §2
# [12] = A CellTox Green Cytotoxicity Assay to monitor cytotoxicity in HepG2 cells - 0 hour (AID 1224882); note: nearly all actives have a fitted effect of over 35% in size; note: potency is the fitted concentration of half-maximal effect
# Summary of the method: as §5
# [13] = A CellTox Green Cytotoxicity Assay to monitor cytotoxicity in HepG2 cells - 32 hour (AID 1224883); note: nearly all actives have a fitted effect of over 50% in size
# Summary of the method: as §5
# [14] = A CellTox Green Cytotoxicity Assay to monitor cytotoxicity in HEK293 cells - 8 hour (AID 1224884); note: nearly all actives have a fitted effect of over 35% in size; note: potency is the fitted concentration of half-maximal effect
# Summary of the method: as §2
# [15] = qHTS RealTime-Glo MT Cell Viability Assay in HepG2 cells - 16 hour (AID 1224885); note: nearly all actives have a fitted effect of over 50% in size
# Summary of the method: as §6
# [16] = qHTS RealTime-Glo MT Cell Viability Assay in HEK293 cells - 24 hour (AID 1224886); note: nearly all actives have a fitted effect of over 50% in size; note: potency is the fitted concentration of half-maximal effect
# Summary of the method: as §3
# [17] = qHTS RealTime-Glo MT Cell Viability Assay in HEK293 cells - 8 hour (AID 1224887)
# Summary of the method: as §4
# [18] = A CellTox Green Cytotoxicity Assay to monitor cytotoxicity in HEK293 cells - 16 hour (AID 1224888); note: nearly all actives have a fitted effect of over 35% in size
# Summary of the method: as §2
# [19] = qHTS RealTime-Glo MT Cell Viability Assay in HepG2 cells - 0 hour (AID 1224889); note: nearly all actives have a fitted effect of over 50% in size
# Summary of the method: as §6
# [20] = A CellTox Green Cytotoxicity Assay to monitor cytotoxicity in HEK293 cells - 24 hour (AID 1224875)
# Summary of the method: as §2
structure (smiles),measurement,setting,value
Cc1[nH]c(=O)c(C#N)cc1-c1ccncc1,Potency,[1],inactive
same,Potency,[2],inactive
same,Potency,[3],inactive
same,Potency,[4],inactive
same,max response,[5],0.254% (inactive) and -5.73% (inactive)
same,Potency,[6],inactive
same,Potency,[7],inactive
same,Potency,[8],inactive
same,Potency,[9],inactive
same,Potency,[10],inactive
same,Potency,[11],inactive
same,Potency,[12],inactive
same,Potency,[13],inactive
same,Potency,[14],inactive
same,Potency,[15],inactive
same,Potency,[16],inactive
same,Potency,[17],inactive
same,Potency,[18],inactive
CC1=CCC(C(C)(C)O)CC1 (stereo not drawn),Potency,[1],inactive
same,Potency,[2],inactive
same,Potency,[3],inactive
same,Potency,[4],inactive
same,max response,[5],3.53% (inactive) and 0% (inactive)
same,Potency,[6],inactive and 19.5 µM (active)
same,Potency,[7],inactive
same,Potency,[8],inactive and 21.9 µM (active)
same,Potency,[9],inactive and 21.9 µM (active)
same,Potency,[10],inactive
same,Potency,[11],inactive
same,Potency,[12],inactive
same,Potency,[14],inactive and 17.4 µM (active)
same,Potency,[15],inactive
same,Potency,[16],inactive
same,Potency,[17],inactive
same,Potency,[18],inactive
same,Potency,[19],inactive
CC(=O)c1ccccn1,Potency,[1],inactive
same,Potency,[2],inactive
same,Potency,[3],inactive
same,Potency,[4],inactive
same,max response,[5],3.52% (inactive) and 4.42% (inactive)
same,Potency,[20],inactive
same,Potency,[6],inactive
same,Potency,[7],inactive
same,Potency,[8],inactive
same,Potency,[9],inactive
same,Potency,[10],inactive
same,Potency,[11],inactive
same,Potency,[12],inactive
same,Potency,[14],inactive
same,Potency,[15],inactive
same,Potency,[16],inactive
same,Potency,[17],inactive
same,Potency,[18],inactive
same,Potency,[19],inactive
c1ccc2cc(Nc3ccc(Nc4ccc5ccccc5c4)cc3)ccc2c1,Potency,[1],inactive
same,Potency,[2],inactive
same,Potency,[3],inactive
same,Potency,[4],inactive
same,max response,[5],5.1% (inactive) and 1.69% (inactive)
same,Potency,[20],inactive
same,Potency,[6],inactive
same,Potency,[7],inactive
same,Potency,[8],inactive
same,Potency,[9],inactive and 12.3 µM (active)
same,Potency,[10],inactive
same,Potency,[11],inactive
same,Potency,[12],inactive
same,Potency,[13],inactive
same,Potency,[14],inactive
same,Potency,[15],inactive
same,Potency,[16],inactive
same,Potency,[17],inactive
same,Potency,[18],inactive
c1ccc(Nc2ccccc2)cc1,Potency,[1],43.6 µM (active) and inactive
same,Potency,[2],19.5 µM (active) and inactive
same,Potency,[3],17.4 µM (active) and inactive
same,Potency,[4],inactive
same,Potency,[5],19.5 µM (active)
same,max response,[5],12.7% (inactive)
same,Potency,[6],inactive
same,Potency,[7],38.9 µM (active) and inactive
same,Potency,[8],43.6 µM (active)
same,Potency,[9],34.7 µM (active)
same,Potency,[10],inactive
same,Potency,[11],21.9 µM (active) and inactive
same,Potency,[12],inactive
same,Potency,[14],inactive
same,Potency,[15],inactive
same,Potency,[16],17.4 µM (active) and inactive
same,Potency,[17],inactive
same,Potency,[18],inactive
COc1ccc(C(=O)CC(=O)c2ccc(C(C)(C)C)cc2)cc1,Potency,[1],inactive
same,Potency,[2],inactive
same,Potency,[3],29.6 µM (active) and inactive
same,Potency,[4],inactive
same,Potency,[5],29.6 µM (active)
same,max response,[5],-14% (inactive)
same,Potency,[7],inactive
same,Potency,[8],inactive and 75.6 nM (active)
same,Potency,[9],inactive and 67.4 nM (active)
same,Potency,[10],inactive
same,Potency,[11],inactive
same,Potency,[12],inactive and 75.6 nM (active)
same,Potency,[14],inactive
same,Potency,[15],inactive
same,Potency,[16],29.6 µM (active) and inactive
same,Potency,[18],inactive
C=C(C)C(=O)OCCOC(=O)C(=C)C,Potency,[1],inactive
same,Potency,[2],inactive
same,Potency,[3],inactive
same,Potency,[4],inactive
same,max response,[5],7.24% (inactive) and -0.024% (inactive)
same,Potency,[20],inactive
same,Potency,[6],inactive
same,Potency,[7],inactive
same,Potency,[8],inactive
same,Potency,[9],inactive
same,Potency,[10],inactive
same,Potency,[11],inactive
same,Potency,[12],inactive
same,Potency,[13],inactive
same,Potency,[14],inactive
same,Potency,[15],inactive
same,Potency,[16],inactive
same,Potency,[17],inactive
same,Potency,[18],inactive
same,Potency,[19],inactive
CCCCOCCOCCOCCO,Potency,[1],inactive
same,Potency,[2],inactive
same,Potency,[3],inactive
same,Potency,[4],inactive
same,max response,[5],3.72% (inactive) and 4.47% (inactive)
same,Potency,[20],inactive
same,Potency,[7],inactive
same,Potency,[8],inactive
same,Potency,[9],inactive
same,Potency,[10],inactive
same,Potency,[11],inactive
same,Potency,[12],inactive
same,Potency,[13],inactive
same,Potency,[14],inactive
same,Potency,[15],inactive
same,Potency,[16],inactive
same,Potency,[17],inactive
same,Potency,[18],inactive
O=Cc1ccccc1O,Potency,[1],inactive
same,Potency,[2],inactive
same,Potency,[3],inactive
same,Potency,[4],inactive
same,max response,[5],3.18% (inactive) and 0.0852% (inactive)
same,Potency,[20],inactive
same,Potency,[7],inactive
same,Potency,[8],inactive
same,Potency,[9],inactive
same,Potency,[10],inactive
same,Potency,[11],inactive
same,Potency,[12],inactive
same,Potency,[13],inactive
same,Potency,[14],inactive
same,Potency,[15],inactive
same,Potency,[16],inactive
same,Potency,[17],inactive
same,Potency,[18],inactive
CCCCC/C=C/C=C/C=O,Potency,[1],inactive
same,Potency,[2],54.5 µM (active)
same,Potency,[3],inactive
same,Potency,[4],inactive
same,max response,[5],-25% (inactive)
same,Potency,[6],inactive
same,Potency,[7],inactive
same,Potency,[8],inactive
same,Potency,[9],54.9 µM (active)
same,Potency,[10],inactive
same,Potency,[11],54.5 µM (active)
same,Potency,[12],inactive
same,Potency,[14],inactive
same,Potency,[15],inactive
same,Potency,[16],inactive
same,Potency,[17],inactive
same,Potency,[18],inactive
COc1cc([C@@H]2c3cc4c(cc3[C@H](O)[C@H]3COC(=O)[C@H]23)OCO4)cc(OC)c1OC,Potency,[1],inactive
same,Potency,[2],inactive
same,Potency,[3],inactive
same,Potency,[4],inactive
same,Potency,[5],0.0489 µM (active)
same,Potency,[20],inactive
same,Potency,[7],inactive
same,Potency,[8],inactive
same,Potency,[9],inactive
same,Potency,[10],inactive
same,Potency,[11],inactive
same,Potency,[12],inactive
same,Potency,[13],inactive
same,Potency,[14],inactive
same,Potency,[15],inactive
same,Potency,[17],inactive
same,Potency,[18],inactive
same,Potency,[19],inactive
CN(C)C(=N)N=C(N)N,Potency,[1],inactive
same,Potency,[2],inactive
same,Potency,[3],inactive
same,Potency,[4],inactive
same,max response,[5],2.54% (inactive) and 1.8% (inactive)
same,Potency,[6],inactive
same,Potency,[7],inactive
same,Potency,[8],inactive
same,Potency,[9],inactive
same,Potency,[10],inactive
same,Potency,[11],inactive
same,Potency,[12],inactive
same,Potency,[13],inactive
same,Potency,[14],inactive
same,Potency,[15],inactive
same,Potency,[16],inactive
same,Potency,[17],inactive
same,Potency,[18],inactive
same,Potency,[19],inactive
